Experimental findings from PubChem BioAssay AID540259 (Broad Institute, 2011) are described below.

Molecules are shown by their SMILES. Measured potencies and affinities stand elsewhere. Calls of active or inactive are those of the source.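 How the source made its calls: active means cell killing, meaning signal decrease, with fitted half-maximal dose at or below ten times the top valid tested dose; inconclusive means poor fit, or flat curve with 30 to 70% signal loss; inactive means the rest.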

A short description of the assay: HeLa cell cytotoxicity, dose response, cytotoxicity control for MITF activator project, CellTiter-Glo luminescence, cherry-pick samples (AID 540259). The settings on record: HeLa viability, CellTiter-Glo ATP luminescence, 24 h; series mostly up to 35 µM.
For `CSc1ccccc1OCc1cc(C(=O)N[C@H]2CCCCNC2=O)no1`, the molecule was called inactive.

As for `Clc1ccc(-c2cc(CSc3ccccc3)on2)cc1`, the molecule was called inactive.

Consider `COc1cccc(CNc2nc3ccccc3n2C)c1O`, for which the call was inactive.

With `Cc1ccccc1-c1nc(Cc2ccccc2)no1`, the call was inactive.

As to `CN(C)S(=O)(=O)c1cccc(-c2nnc(-c3ccccc3)o2)c1`, the molecule was classed as inactive.

As to `COc1ccc(/C=N/Nc2snc(SC)c2C#N)cc1OC`, the call was inactive.

For `COc1ccc(-c2nnc(SCc3ccccc3)n2N)cc1`, the call was inactive.

Regarding `O=C(Nc1ccc(F)cc1Cl)c1ccc2c(=O)n3c(nc2c1)CCC3`, the molecule was called inactive.

On to `Cc1ccc(NC(=O)CC(=O)c2ccccc2)cc1C`, for which the call was inactive.

`Cc1cc(NC(=O)c2ccc(Cl)cc2)no1`: the outcome was inactive.

With `c1cncc(-c2nc3ccccc3s2)c1`, the molecule was called inactive.

Consider `Cc1ccc(NC(=O)Nc2ccc3c(c2)OCO3)c(OC(F)F)c1`, for which the call was inactive.

With `O=C(Nc1ccccc1)Nc1ccc2nnsc2c1`, the molecule was classed as inactive.

`c1cnc2nc(-c3ccc4c(c3)OCO4)cn2c1`: the outcome was inactive.

Turning to `COc1ccc(Oc2nnc(C)c3ccccc23)cc1`, the call was inactive.

With `Cc1nc(-c2ccc(NC(=O)c3ccccc3Br)cc2)cs1`, the molecule was classed as inactive.

On to `Cc1nn(-c2ccccn2)c2c1-c1nc(N)ncc1CC2`, for which the outcome was inactive.

With `Nc1ccc(-c2nnc(-c3ccc(N)cc3)o2)cc1`, the result was inactive.

Regarding `Cc1ccsc1C(=O)OCc1nnc(-c2ccccc2)o1`, the outcome was inactive.

Consider `O=C(Cc1ccc(O)cc1)NC1CCCCCC1`, for which the outcome was inactive.

In the case of `O=C(N/N=C/c1ccc(OC(=O)c2ccccc2Cl)cc1)c1ccccn1`, the molecule was called inactive.

For `CCC(C)NC(=O)c1cc(-c2ccc(OC)cc2)on1` (stereo unspecified), the result was inactive.

For the molecule `O=C(N/N=C/c1ccccn1)c1c[nH]c2ccccc12`, the outcome was inactive.

In the case of `N#C/C(C(=O)N1CCCCC1)=C1\Nc2ccccc2S1`, the result was inactive.

For the molecule `Clc1ccc(SCc2cn3ccccc3n2)cc1`, the molecule was called inactive.

On to `Cn1cccc1C(=O)N/N=C/c1c(Cl)cccc1Cl`, for which the molecule was called inactive.

`COc1ccc2cc(C(N)=O)c(=Nc3ccccc3)oc2c1`: the molecule was classed as inactive.

Take `Oc1oc(-c2ccccc2)nc1C=NCc1ccccc1`: the molecule was classed as inactive.

Turning to `Cc1ccc(CSc2ccc(-c3cccs3)nn2)cc1`, the outcome was inactive.

Take `Cc1nc2ccccn2c1C(=O)N/N=C/c1ccc2c(c1)OCO2`: the result was inactive.

On to `Fc1cc(Br)ccc1COc1ccc(-c2nnco2)cc1`, for which the molecule was called inactive.

For the molecule `Nc1c(C(=O)C2CC2)sc2nc3c(cc12)CCC3`, the molecule was called inactive.

For the molecule `Cc1ccc(Nc2nnc(-c3ccccc3N)o2)cc1C`, the call was inactive.

With `Cc1nn(-c2ccc(N3CCCCC3)nn2)c(C)c1CCC(=O)Nc1cccc(F)c1`, the molecule was classed as inactive.

Take `Cn1cc(Br)c(C(=O)Nc2sc3c(c2C(N)=O)CCCC3)n1`: the outcome was inactive.

In the case of `c1ccc(CSCc2cn3ccsc3n2)cc1`, the result was inactive.
